This is an account of results in PubChem BioAssay.

For orientation: viability means a read-out of living cells in per cent, often relative to untreated cells. A word on the inhibition: it is the drop in the measured response relative to a control, in per cent.

Assay [1] is described as follows: reducers of endogenous Her2 protein level, primary screen, SKBR3 breast tumor cells, AlphaScreen, ATP viability (AID 461;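 active = Her2 level under about 52% in both replicate screens, with viability over 70% of control, limit read from the data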;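 for Her2 level: lower value means less Her2 protein in the cells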;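 for viability: percent of carrier control wells set as 100% viability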). Particulars: 18-24 h, measured here: SKBR3 viability, ATP luminescence, at 10 µM.
For assay [2], the target named is Receptor tyrosine-protein kinase erbB-2 (Homo sapiens) (UniProt P04626). The description is as above. Particulars: 18-24 h, at 10 µM, stronger effect = lower value.
Assay [3] is described as follows: SK-BR-3 cell growth inhibitors, pilot screen, 24 h, human (AID 572;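 active = viability at or below 10% of carrier control in both of two separate runs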;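 note: compound exposure lasted between 18 and 24 h rather than exactly 24 h; 100% = carrier-treated control wells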). Particulars: SK-BR-3 viability, CellTiter-Glo luminescence, at 10 µM, stronger effect = lower value.
Assay [4] in a line: HUVEC growth inhibition – cell-based, human, primary screen (AID 575;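 active = viability at or below 30% in both replicate assays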;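 note: 100% = median of untreated cell wells with 0.1% DMSO on each plate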). Particulars: HUVEC proliferation, CellTiter-Glo luminescence, 72 h; at 10 µM; stronger effect = lower value. For orientation: ATP-based viability assays read luminescence as a measure of living cells.
Assay [5] can be described thus: growth inhibitors of H69AR lung tumor, primary screen, human, duplicate replicates (AID 580;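 active = viability at or under a set limit in both replicates, limit being median viability minus 3 SD, cut at about 48% in these data, passing the limit was not always enough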;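 note: 100% = mean luminescence of untreated wells and 0% = no signal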). Particulars: H69AR lung tumor cells viability, ATP luminescence, 72 h; at 10 µM; stronger effect = lower value.
Assay [6] in a line: reversal of MRP1-mediated doxorubicin resistance, pilot screen, H69AR cells, doxorubicin co-treatment (AID 601;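 active = viability loss from added drug above about 55%, and viability with drug at most 40%, in both replicates, limit read from the data, passing the limit was not always enough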). Particulars: CellTiter-Glo, 72 h, at 10 µM; for differential viability (reversal): stronger effect = higher value.
The nature of assay [7]: 384-well plate pilot, post-Golgi transport modulator project, inhibition of yeast transport mutant growth (AID 636; in the data active = inhibition above about 31%). Particulars: absorbance 615 nm, about 18 h, stronger effect = higher value.
A short description of assay [8]: growth suppression of yeast trafficking mutant, preliminary HTS, modulators of trafficking downstream of Golgi apparatus project, 1536-format plate, OD 615 nm (AID 637; in the data active = inhibition above about 30%). Particulars: yeast transport mutant growth, absorbance 615 nm, 18 h; stronger effect = higher value.
The nature of assay [9]: OD615 S. cerevisiae growth inhibition, permissive medium, pilot counter-assay, permissive growth control for S. cerevisiae lifespan shortening project (AID 705;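 active = growth inhibition above 25% in both replicates, a cutoff set 3 SD above the mean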). Particulars: OD615, 24 h, at 10 µM, stronger effect = higher value.
Assay [10] can be described thus: Restrictive medium S. cerevisiae growth inhibition, OD615, pilot screen of yeast lifespan reduction project, restrictive growth control (AID 706;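 active = growth inhibition above a set limit, 3 SD over mean compound inhibition, in both replicates, cut at about 43% in these data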;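 note: modified DeaD lifespan yeast strain shifted to restrictive glucose medium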). Particulars: OD615, 48 h, at 10 µM, stronger effect = higher value.
Assay [11] is described as follows: viability gain of MRP-1-high H69AR cells under doxorubicin, pilot screen, MRP-1 activator project, CellTiter-Glo, duplicate (AID 807;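 active = viability increase at or above a cutoff of the median across tested compounds plus 3 SD, cut at about 8.5% in these data, passing the limit was not always enough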;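 note: compound pretreatment 18-22 h then 72 h combined with doxorubicin; 0% = doxorubicin alone and 100% = vehicle without doxorubicin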). Particulars: H69AR viability with doxorubicin, CellTiter-Glo luminescence; at 10 µM; stronger effect = higher value.
Assay [12] can be described thus: growth suppression of beta-catenin knockout HCT116, pilot screen, human colon tumor cells (AID 823;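 active = cell viability at or below a set limit in both duplicate runs, the limit being the all-compound median minus 4 SD, cut at about 23% in these data, passing the limit was not always enough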;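 note: 0% = wells killed by 20 µM Hyamine and 100% = untreated DMSO cell wells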). Particulars: CellTiter-Glo, 60 h, at 10 µM, stronger effect = lower value.
A short description of assay [13]: growth suppression of PTEN-deleted HCT116, pilot screen, cell-based, HCT116 clonal line, CellTiter-Glo (AID 824;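 active = viability at or below 27.92% in each of two runs, the all-compound median minus 4 SD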;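 note: 0% = 20 µM Hyamine control and 100% = vehicle cell control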). Particulars: 60 h, at 10 µM, stronger effect = lower value.
A short description of assay [14]: inhibitors of the yeast RAM network, pilot screen, dse1pr::URA3 reporter, 5-FOA selection (AID 869;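 active = inhibition over a set limit, the all-compound mean plus 3 SD, in both replicate runs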;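 note: 0% = DMSO wells with no growth and 100% = 10 µM 1-NA-PP1 with full growth; RAM network block rescues cells from 5-FOA so hits raise OD615 growth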). Particulars: S. cerevisiae dse1pr::URA3 5-FOA growth, OD615, 2 d; at 10 µM; stronger effect = higher value; strain carries analog-sensitive mutant Cbk1 kinase.
A short description of assay [15]: RAM signaling pathway blockade in yeast – S. cerevisiae, Pdr1DBD-CYC8 efflux-inhibited sensitized strain, primary screen (AID 1298).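 Note: 0% = DMSO untreated cells without growth and 100% = 10 µM 1-NA-PP1 full growth; higher means more yeast growth rescued from 5-FOA killing.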 Particulars: S. cerevisiae cbk1-as DSE1-URA3 strain, 5-FOA growth OD615, 2 d; at 50 µM; stronger effect = higher value.
Where [16] appears, read: H69AR cells + 2 uM doxorubicin, measured here: viability with 2 uM doxorubicin, stronger effect = lower value.
The mark [17] stands for this setting: H69AR cells, compound alone cytotoxicity.

Records with an inconclusive call do not appear. Active and inactive are the calls of the source.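 Rule for the calls, unless noted: active = RAM network inhibition above 8.4% in each of two replicates, 3 SD over the compound average; inconclusive = above 8.4% inhibition in only one replicate; inactive = 8.4% inhibition or less in each replicate.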

Chain of Receptor tyrosine-protein kinase erbB-2 (Homo sapiens) (P04626 whole entry, looked up): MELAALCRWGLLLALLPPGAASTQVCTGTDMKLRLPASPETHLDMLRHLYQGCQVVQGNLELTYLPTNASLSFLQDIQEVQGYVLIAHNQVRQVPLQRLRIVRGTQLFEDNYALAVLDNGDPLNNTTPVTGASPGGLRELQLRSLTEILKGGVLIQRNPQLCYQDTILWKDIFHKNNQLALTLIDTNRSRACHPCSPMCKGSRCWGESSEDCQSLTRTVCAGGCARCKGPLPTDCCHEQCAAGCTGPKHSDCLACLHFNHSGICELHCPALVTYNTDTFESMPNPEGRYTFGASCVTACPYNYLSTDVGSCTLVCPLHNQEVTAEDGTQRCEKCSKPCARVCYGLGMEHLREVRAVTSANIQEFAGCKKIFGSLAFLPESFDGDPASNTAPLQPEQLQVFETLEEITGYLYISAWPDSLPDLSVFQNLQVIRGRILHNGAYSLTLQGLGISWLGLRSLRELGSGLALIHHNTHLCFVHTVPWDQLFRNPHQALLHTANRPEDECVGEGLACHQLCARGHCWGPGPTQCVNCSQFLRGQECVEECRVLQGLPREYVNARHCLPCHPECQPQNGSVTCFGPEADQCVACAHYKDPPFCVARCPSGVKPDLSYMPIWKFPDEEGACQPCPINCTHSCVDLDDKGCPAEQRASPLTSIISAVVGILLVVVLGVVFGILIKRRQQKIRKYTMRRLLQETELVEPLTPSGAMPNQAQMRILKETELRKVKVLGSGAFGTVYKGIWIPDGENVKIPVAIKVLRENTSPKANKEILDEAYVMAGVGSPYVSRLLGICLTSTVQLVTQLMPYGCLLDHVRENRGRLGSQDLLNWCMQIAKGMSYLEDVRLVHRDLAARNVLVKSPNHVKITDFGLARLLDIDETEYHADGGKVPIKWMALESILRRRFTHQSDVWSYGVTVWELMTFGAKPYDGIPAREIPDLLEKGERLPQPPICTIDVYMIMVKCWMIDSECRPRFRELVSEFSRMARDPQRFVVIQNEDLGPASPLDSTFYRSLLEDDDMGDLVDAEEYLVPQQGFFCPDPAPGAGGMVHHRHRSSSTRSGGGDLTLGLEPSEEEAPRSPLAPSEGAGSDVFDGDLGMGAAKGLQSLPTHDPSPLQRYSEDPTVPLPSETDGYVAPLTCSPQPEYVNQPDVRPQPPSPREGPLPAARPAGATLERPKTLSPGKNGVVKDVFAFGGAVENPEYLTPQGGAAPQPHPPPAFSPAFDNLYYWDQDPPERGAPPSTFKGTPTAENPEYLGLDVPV

Turning to `COC1CCCCC1Nc1cccc(SC)c1` (stereo not given), the viability in assay [1] was 100%; in [3] it was 100% (inactive); in assay [4], 104% (inactive); in assay [5] it was 88.3% (inactive); in assay [6] (setting [16]) it was 77.7%; in assay [6] (setting [17]) it was 88.3%. The viability in assay [12] is 80.6% (inactive); in [13], 75.1% (inactive). For the same compound, in [2], the Her2 level was 112% (inactive). Further, the differential viability (reversal) in assay [6] (H69AR cells + 2 uM doxorubicin) was 10.6% (inactive). Moreover, the values for the inhibition in [7], in assay [8] and in assay [14] were -3.25% (inactive), -3% (inactive) and 1.83% (inactive), respectively. Besides, the growth inhibition in assay [9] is -1.82% (inactive); in [10] it was -18.4% (inactive). Further, the viability increase in [11] was -3.29% (inactive). Also, in assay [15], the RAM network inhibition is 7.2% (inactive).

As to `O=C1c2ccccc2C(Nc2cccnc2)N1Cc1ccccc1Cl` (stereo not given), the viability was 93% in assay [1]; 93% (inactive) in [3]; 94.9% (inactive) in assay [4]; 86.3% (inactive) in assay [5]; 102% in assay [6] (setting [16]); 86.3% in assay [6] (setting [17]). The figures for the viability in [12] and in [13] were 102% (inactive) and 99.2% (inactive), respectively. The Her2 level in assay [2] is 91% (inactive). In addition, the differential viability (reversal) in assay [6] (H69AR cells + 2 uM doxorubicin) was -16% (inactive). The inhibition in assay [7] was -3.2% (inactive); in assay [8] it was -3.5% (inactive); in [14], 0.17% (inactive). Also, the growth inhibition is -5.58% (inactive) in assay [9] and 10.4% (inactive) in [10]. In addition, the viability increase in [11] is -3.57% (inactive). Also, in assay [15], the RAM network inhibition is 0.57% (inactive).

As to `O=C(Cn1nc(Cc2ccncc2)c2ccccc2c1=O)N1CCc2ccccc2C1`, the viability in [1] is 83%; in [3] it was 83% (inactive); in [4] it was 95.3% (inactive); in [5], 96.5% (inactive); in assay [6] (setting [16]) it was 91.1%; in assay [6] (setting [17]) it was 96.5%. Besides, the viability in [12] and in assay [13] was 103% (inactive) in each case. The Her2 level in [2] is 100% (inactive). Besides, the differential viability (reversal) in assay [6] (H69AR cells + 2 uM doxorubicin) was 5.38% (inactive). For the same compound, the inhibition is -0.27% (inactive) in assay [7], -3.77% (inactive) in assay [8] and 1.33% (inactive) in assay [14]. Further, the growth inhibition in assay [9] is -1.69% (inactive); in assay [10], 3.79% (inactive). For the same compound, the viability increase in [11] is -2.78% (inactive). For the same compound, the RAM network inhibition in assay [15] is 3% (inactive).

`COc1ccc(OC)c(S(=O)(=O)N2CCN(c3c(C)cccc3C)CC2)c1`: the viability in assay [1] is 100%; in assay [3] it was 100% (inactive); in assay [4], 79.5% (inactive); in assay [5], 86.9% (inactive); in assay [6] (setting [16]), 83.4%; in assay [6] (setting [17]), 86.9%. Besides, the results for the viability in assay [12] and in assay [13] were 68% (inactive) and 82.5% (inactive), respectively. The Her2 level in assay [2] is 86% (inactive). Moreover, the differential viability (reversal) in assay [6] (H69AR cells + 2 uM doxorubicin) was 3.56% (inactive). Also, the inhibition in assay [7] was -8.53% (inactive); in [8], 2.33% (inactive); in [14] it was 1.79% (inactive). In addition, the growth inhibition in [9] is 0.405% (inactive); in assay [10] it was 6.42% (inactive). Also, in assay [11], the viability increase is -2.38% (inactive). In assay [15], the RAM network inhibition is 6.46% (inactive).

For `CCC(C)C(NC(=O)C1CCC(C)CC1)C(=O)NCc1cccnc1` (stereo not given), the viability is 99% in [1]; 99% (inactive) in assay [3]; 82.4% (inactive) in assay [4]; 102% (inactive) in [5]; 96.3% in assay [6] (setting [16]); 102% in [6] (setting [17]). Besides, the values for the viability in [12] and in assay [13] were 86.4% (inactive) and 87.7% (inactive), respectively. The Her2 level in assay [2] is 87.5% (inactive). In addition, in assay [6] (H69AR cells + 2 uM doxorubicin), the differential viability (reversal) was 5.36% (inactive). Besides, the inhibition in assay [7] is -6.89% (inactive); in [8] it was 3.17% (inactive); in [14] it was 0.265% (inactive). The growth inhibition in [9] was -12.5% (inactive); in assay [10] it was -2.67% (inactive). Also, in assay [11], the viability increase was -0.91% (inactive). Also, the RAM network inhibition in [15] is 4.7% (inactive).
